Among all 5,500 compounds or so, about 2,000 (36%) were called active. About 18% were inconclusive and are not listed. No stated cut-off is given here; in the data, active means normalized growth mostly below about 0.91 (no sharp cut-off); inconclusive means no clear call, values can overlap the other calls; inactive means mostly above about 0.92. The list shows a part of the results.
Assay: chemical genetic growth profiling, strain panel (AID 1159580);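 further: tested at 20 µM; growth read once vehicle control cultures reached saturation at 30 °C; 1 = growth at the plate median or of vehicle wells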
Conditions: S. cerevisiae deletion strains, growth OD

Measured: normalized growth

Cc1cc(N)c2ccccc2[n+]1CCCCCCCCCCCCCC[n+]1c(C)cc(N)c2ccccc21
active: locus YAL013W, strain DEP1, stronger effect = lower value 0.365 | locus YAL040C, strain CLN3, stronger effect = lower value 0.0844 | locus YCL061C, strain MRC1 (second series), stronger effect = lower value 0.0514 | locus YDR150W, strain NUM1, stronger effect = lower value 0.0556 | locus YDR363W, strain ESC2, stronger effect = lower value 0.0835 | locus YER002W, strain NOP16, stronger effect = lower value 0.0687 | locus YNL175C, strain NOP13, stronger effect = lower value 0.0676 | locus YNL197C, strain WHI3, stronger effect = lower value 0.0663 | locus YNL224C, strain SQS1, stronger effect = lower value 0.068 | locus YOR083W, strain WHI5 (second series), stronger effect = lower value 0.0774
